# According to PubChem BioAssay AID1611 (NINDS Approved Drug Screening Program, 2009):
# Experiment: HSE-luciferase reporter activators – cell-based (AID 1611)
# Conditions: human cells, HSE-luciferase heat shock reporter; stronger effect = higher value
row,Structure (SMILES),fold change
1,CCOC(=O)C(Cc1ccc(O)cc1)NC(C)=O (stereo not given),0.71
2,OC[C@H]1O[C@@H](O[C@@H]2[C@@H](CO)O[C@](O)(CO)[C@H]2O)[C@H](O)[C@@H](O)[C@H]1O,0.82
3,CC1(C)S[C@@H]2C(N3C(=O)[C@@H](c4ccccc4)NC3(C)C)C(=O)N2[C@H]1C(=O)O (stereo not given in full),1.12
4,O=C1c2ccccc2C(=O)C1c1ccccc1,331
5,N[C@@H]1[C@@H](O)[C@H](O)[C@@H](CO)O[C@H]1O,1.15
6,CCCn1c(=O)c2[nH]c(C3CCCC3)nc2n(CCC)c1=O,0.74
7,CCN(CC)CCNC(=O)c1cc(Br)c(N)cc1OC,1.36
8,O=c1cc[nH]c(=S)[nH]1,0.78
9,COC(=O)C(N)CS (stereo not given),0.85
10,NC[C@@H]1O[C@H](O[C@@H]2[C@@H](CO)OC(O[C@@H]3[C@@H](O)[C@H](N)C[C@H](N)[C@H]3OC3O[C@H](CN)[C@@H](O)[C@H](O)[C@H]3N)[C@@H]2O)[C@H](N)[C@@H](O)[C@@H]1O (stereo not given in full),0.96
11,CCn1cc(C(=O)O)c(=O)c2ccc(C)nc21,0.98
12,COCCc1ccc(OCC(O)CNC(C)C)cc1 (stereo not given),0.6
13,C[C@](N)(Cc1ccc(O)c(O)c1)C(=O)O,0.74
14,Fc1ccc(C(c2ccc(F)cc2)N2CCN(C/C=C/c3ccccc3)CC2)cc1,1.3
15,O=C(OCc1ccccc1)c1ccccc1,0.75
16,CC(=O)Nc1nnc(S(N)(=O)=O)s1,0.33
17,CCCCCCc1ccc(O)cc1O,1.27
18,COc1ccc2c(c1)c(CC(=O)O)c(C)n2C(=O)c1ccc(Cl)cc1,0.9
19,C[N+]1(C)C2CC[C@H]1CC(OC(=O)C(O)c1ccccc1)C2 (stereo not given in full),1.16
20,CCN(CC)CCOC(=O)c1ccc(N)cc1,0.94

row,Structure (SMILES),fold change
1,CSc1ccc2c(c1)N(CCC1CCCCN1C)c1ccccc1S2 (stereo not given),0.58
2,Nc1cc(-c2ccncc2)c[nH]c1=O,1.16
3,CCCCCC(=O)O[C@]1(C(C)=O)CCC2C3CCC4=CC(=O)CC[C@]4(C)C3CC[C@@]21C (stereo not given in full),1.47
4,Nc1ccc(S(=O)(=O)Nc2ccccn2)cc1,0.76
5,Cc1ccc(S(=O)(=O)NC(=O)NN2CCCCCC2)cc1,0.73
6,Nc1c(Br)cc(Br)cc1CNC1CCC(O)CC1 (stereo not given),1.19
7,C[N+](C)(C)CCO,0.93
8,CN(C)C(=O)C(CCN1CCC(O)(c2ccc(Cl)cc2)CC1)(c1ccccc1)c1ccccc1,1.52
9,COc1ccc(C(=O)c2ccccc2)c(O)c1,0.92
10,O=c1[nH]cc(F)c(=O)[nH]1,0.52
11,NC(N)=NC(N)=Nc1ccccc1,0.95
12,O=C(O)CCC(=O)c1ccc(-c2ccccc2)cc1,1.02
13,COC1=C2C[C@@H](C)C[C@H](OC)[C@H](O)[C@@H](C)/C=C(\C)[C@@H](OC(N)=O)[C@H](OC)/C=C\C=C(/C)C(=O)NC(=CC1=O)C2=O,1.05
14,Cn1nnnc1SCC1=C(C(=O)O)N2C(=O)C(NC(=O)C(O)c3ccccc3)C2SC1 (stereo not given),1.15
15,CC(CN(C)C)CN1c2ccccc2CCc2ccccc21 (stereo not given),1.16
16,CC1(C)S[C@@H]2[C@H](NC(=O)[C@H](NC(=O)N3CCNC3=O)c3ccccc3)C(=O)N2C1C(=O)O (stereo not given in full),0.89
17,O=C(O)c1cc(=O)c2ccccc2[nH]1,1.38
18,O=C(O)c1ccccc1O,0.73
19,CC(=O)O[C@]1(C(C)=O)CCC2C3C=C(Cl)C4=CC(=O)[C@@H]5C[C@@H]5[C@]4(C)C3CC[C@@]21C (stereo not given in full),9.01
20,O=C(O)c1cccnc1Nc1cccc(C(F)(F)F)c1,1.08
